Records with an inconclusive call do not appear. Where a call stands in place of a potency, no number is given. Calls of active or inactive are those of the source. The call rests on the fitted dose curve; in most records, active means well fitted inhibition curve with a large enough effect; inconclusive means small, poorly fitted or top-dose-only effect; inactive means no such curve, though single readings can be large or run the other way.
target: Luciferin 4-monooxygenase (Photinus pyralis) (UniProt P08659); test: Confirmatory firefly luciferase (FLuc) qHTS assay for identification of artifact compounds; details: purified FLuc enzyme, luminescence, 5 min; series mostly up to 38.9 µM
How it was run: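 Compounds were preincubated 15 min at room temperature with 10 uM D-luciferin and 10 uM ATP in Tris acetate pH 7.6. 10 nM Photinus pyralis luciferase was then added, and luminescence was read after 5 min.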
Potency means the concentration at half of the fitted maximal effect.

Structure (SMILES)	Potency	activity change, negative = inhibition
COc1ccc(CNC(=O)c2ccc(NC(=O)N3CCCCc4ccccc43)cc2)cc1	inactive	–
Cc1cccc(NC(=O)COC(=O)CCCC2=NS(=O)(=O)c3ccccc3N2)c1	inactive	–
Cc1ccc(NC(=O)CSc2ccc(-c3cccs3)nn2)cc1Cl	inactive	–
COc1ccc(NC(=O)Cc2noc3ccc(C)cc23)cc1Cl	inactive	–
CCOc1ccc(N=C(C)Nc2ccc(OCC)cc2)cc1	inactive	–
CCCOC(=O)c1ccc(NC(=O)C2CC(=O)N(c3ccc(C)cc3)C2)cc1 (stereo not given)	inactive	–
O=C1C(c2ccc(F)cc2)N(CCc2ccc(Cl)cc2)C(=O)CN1C1CCCCC1 (stereo not given)	inactive	–
COc1cc(=O)n2c(c1C(=O)N(C)Cc1nccs1)CCN(Cc1cc(C)cc(C)c1)CC2	inactive	–
C[C@@H]1OC(OC2C(OC3CC[C@@]4(C)C5CC=C6C7CC(C)(C)CC[C@@]7(C(=O)O)CCC6(C)C5(C)CCC4[C@]3(C)CO)OCC(O)C2O)C(O)C(O)C1O (stereo not given in full)	inactive	–
CCCc1nn2cc(-c3ccc(C)c(C)c3)nc2s1	770 nM (active)	–
CCCS(=O)(=O)N1CC(=O)N(c2ccc(C)cc2C)C(C)(C(=O)NC2CCCCCC2)C1 (stereo not given)	inactive	–
CCCNC(=O)c1ccccc1NC(=O)c1nsc2ccccc12	inactive	–
O=c1oc2ccc(Br)cc2cc1-c1csc(-c2ccc(Cl)cc2)n1	inactive	–
COc1ccc(NC(=O)c2cc(-c3ccccc3O)no2)cc1	inactive	–
Cc1cc(C)n2ncc(C(=O)Nc3ccc(-c4cn[nH]c4)cc3)c2n1	inactive	–
Cc1c(CCNC(=O)Cc2ccc(F)cc2)sc2nc(-c3ccc(F)cc3)nn12	inactive	–
Nc1ccc(F)cc1F	inactive	–
O=C(O)CCCC/C=C\C[C@@H](O)/C=C/C=C/C=C\[C@@H](O)CCCC(=O)O	–	-5.27% [at 0.322 µM] (inactive)

Structure (SMILES)	Potency	activity change, negative = inhibition
CNc1cccc(S(=O)(=O)N2CCCN(S(=O)(=O)c3ccc4c(c3)OCCO4)CC2)c1	inactive	–
C[C@@H]1CC2(OC3C[C@@]4(C)C5=CC[C@H]6C(C)(C)C(O[C@@H]7OC[C@@H](O)[C@H](O)[C@H]7O)CC[C@@]67C[C@@]57CC[C@]4(C)C31)OC(O)C1(C)OC21 (stereo not given in full)	inactive	–
C[C@@H]1O[C@H](O[C@@H]2C(O)[C@H](O)[C@@H](CO)O[C@H]2Oc2cc(O)c3c(=O)cc(-c4ccc(O)cc4)oc3c2)[C@H](O)[C@H](O)[C@H]1O (stereo not given in full)	inactive	–
COc1ccc(C(=O)Nc2noc3ccccc23)cc1	864 nM (active)	–
O=C(Nc1ccc(Oc2ccccc2)cc1)Nc1nnc(-c2ccncc2)s1	inactive	–
COc1cc(Br)c(/C=C(\C#N)c2nc3ccccc3[nH]2)cc1OC	inactive	–
COc1ccc(NC(=O)c2ncoc2-c2ccco2)cc1Cl	inactive	–
COC(=O)CN1C(=O)[C@@H]2[C@H](C1=O)[C@@H]1CC(C(=O)OC)=C[C@@H](C(=O)OC)C3C1=C(C(=O)C31CCCCC1)[C@@H]2C (stereo not given in full)	inactive	–
O=C(Nc1nnc(-c2ccccc2)s1)c1ccc(S(=O)(=O)N2CCCC2)cc1	inactive	–
COc1ccc(OC(=O)c2nc(SCc3ccccc3C)ncc2Cl)cc1	inactive	–
COCCNC(=O)CCCn1c(SCC(=O)Nc2cccc(C)c2)nc2c(sc3ccccc32)c1=O	inactive	–
O=C(/C=C/c1ccc(O)c(O)c1)c1ccc(O[C@@H]2O[C@H](CO)[C@@H](O)[C@H](O)[C@H]2O)c(O)c1O	inactive	–
CO[C@@H]1[C@@H](O[C@@H]2O[C@H](C)[C@@H](O[C@H]3C[C@@](C)(O)[C@@H](OC(=O)CC(C)C)[C@H](C)O3)[C@H](N(C)C)[C@H]2O)[C@@H](CC=O)C[C@@H](C)C(=O)/C=C/C2OC2C[C@@H](C)OC(=O)C[C@H]1OC(C)=O (stereo not given in full)	inactive	–
Cc1nc(CC(=O)Nc2ccc(C)c(C)c2)cs1	inactive	–
CCC(=O)N1CCCc2cc(S(=O)(=O)N3CCC(C(=O)Nc4ccccc4CC)CC3)ccc21	inactive	–
Cc1ccc(-c2nc(S(=O)(=O)c3ccc(Cl)cc3)c(N3CCCCC3)o2)cc1	inactive	–
Cc1ccc(-c2nc(S(=O)(=O)c3ccc(C)cc3)c(N3CCCCC3)o2)cc1	inactive	–

— PubChem BioAssay AID1845227 (National Center for Advancing Translational Sciences (NCATS), 2023)
